{"source": "PubChem BioAssay (NCI)", "note": "The panel holds about 83,000 compounds, 20% with a hit somewhere; the sample as a whole holds those more often.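 Assay: single dose, 48 h. Readout: percent growth (0 = no net growth; negative = cell death). Active: <10.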 The source made the active and inactive calls.", "data": [{"system": "MDA-MB-468 breast", "test": "NCI-60 one-dose screen, 48 h (100 = growth as untreated, 0 = no growth, -100 = all killed)", "conditions": "10 µM unless noted", "values": [{"smiles": "CNc1ccc(NC)c2c1C(=O)c1ccccc1C2=O", "growth": "-7.38% (active)"}, {"smiles": "C#COc1cccc(Nc2c(C#N)cnc3ncc(NC(=O)CCl)cc23)c1", "growth": "3.39% [6.25 µM] (active)"}, {"smiles": "FC(F)c1nc2ccccc2n1-c1nc(N2CCOCC2)nc(N2CCOCC2)n1", "growth": "-43.2% (active)"}, {"smiles": "COc1cc2nc3c(=O)n(-c4ccc(C#N)cc4)cnn3c(=O)c2cc1OC", "growth": "97.4% (inactive)"}, {"smiles": "CS(=O)(=O)c1ccc(NC(=O)c2ccccc2)nc1", "growth": "105% (inactive)"}, {"smiles": "COc1cccc(-c2nn(-c3ccccc3)cc2-c2ccnc(NCCCNC(=O)Nc3ccc(Cl)c(Cl)c3)c2)c1", "growth": "-42.9% (active)"}]}]}
